Source: the supplement of paper PMC5662767

test system: Drosophila S2 cl14 SmoIP sensor cells; assay: normalized SmoIP GFP fluorescence (untreated unstimulated = 0%, untreated Hh-stimulated = 100%); higher = more Smo activation sensor fluorescence; conditions: stimulation: Hh conditioned medium (+Hh); compound concentration: 2 uM; 24 h
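Further: flow cytometry read-out as median GFP intensity of gated cells, compounds added 30 min before Hh-conditioned or mock medium, mock-treated cells serving as unstimulated baseline.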

SMILES | normalized SmoIP GFP fluorescence
O=C(CCCCCN1C(=O)c2cccc3cccc(c23)C1=O)NO [scriptaid] | 163%
COc1c(C)cnc(Cn2cnc3c(Cl)nc(N)nc32)c1C | 121%
O=C(c1ccc(F)cc1)N1CCC[C@H](c2nc(-c3ccc(F)cc3)no2)C1 | 156%
COc1cc(OC)c(NC(=O)Nc2cc(C)on2)cc1Cl | 114%
COC[C@H](NC(=O)c1cnc(C)s1)C(=O)N[C@@H](COC)C(=O)N[C@@H](Cc1ccccc1)C(=O)[C@@]1(C)CO1 [oprozomib-onx-0912] | 81.9%
O=C(O)c1cc2cccc([N+](=O)[O-])c2[nH]1 | 136%
Oc1cccc(-c2nc(N3CCOCC3)c3oc4ncccc4c3n2)c1 | 85.1%
CN(C)CCCCC(=O)Nc1ccc(NC(=S)NC(=O)c2ccc(C(C)(C)C)cc2)cc1 [tenovin-6] | 112%
COC(=O)N[C@H](C(=O)N1CCC[C@H]1c1ncc(-c2ccc(-c3ccc(-c4cnc([C@@H]5CCCN5C(=O)[C@@H](NC(=O)OC)C(C)C)[nH]4)cc3)cc2)[nH]1)C(C)C | 112%
CN1CCC(CNc2ccc3ncc(-c4cccc(OC(F)(F)F)c4)n3n2)CC1 | 122%
CCCCc1nc(Cl)c(CO)n1Cc1ccc(-c2ccccc2-c2nnn[nH]2)cc1 [losartan-potassium] | 90.8%
CC(C)C[C@H](NC(=O)[C@H](Cc1ccccc1)NC(=O)c1cnccn1)B(O)O [Bortezomib] | 70.3%
Cn1c(Nc2ccc(C(F)(F)F)cc2)nc2cc(Oc3ccnc(-c4ncc(C(F)(F)F)[nH]4)c3)ccc21 | 183%
